Holding throughout (test): NCI-60 one-dose screen, 48 h (100 = growth as untreated, 0 = no growth, -100 = all killed)
The test system of one test is SR leukemia. The following applies: 10 µM unless noted.
The next test deals with RPMI-8226 leukemia. As to conditions: 10 µM unless noted.
Another test deals with OVCAR-8 ovarian. The following applies: 10 µM unless noted.
A further test has as its system OVCAR-5 ovarian. As to conditions: 10 µM unless noted.
A further test relates to OVCAR-4 ovarian. The following applies: 10 µM unless noted.
The test system of the next test is SK-OV-3 ovarian. As to conditions: 10 µM unless noted.
Another test relates to IGROV1 ovarian. As to conditions: 10 µM unless noted.
A further test has as its system OVCAR-3 ovarian. As to conditions: 10 µM unless noted.
For the next test, the system named is HS 578T breast. As to conditions: 10 µM.
A further test concerns NCI/ADR-RES ovarian. The following applies: 10 µM unless noted.
In another test the test system is T-47D breast. The following applies: 10 µM unless noted.
For a further test, the system named is BT-549 breast. The following applies: 10 µM unless noted.
In the next test the test system is MDA-MB-435 melanoma. As to conditions: 10 µM unless noted.
The subject of another test is SW-620 colon. The following applies: 10 µM unless noted.
Another test concerns MCF7 breast. The following applies: 10 µM unless noted.
The test system of the next test is HCT-116 colon. The following applies: 10 µM unless noted.
The next test has as its system HCC-2998 colon. As to conditions: 10 µM.
The test system of the next test is KM12 colon. The following applies: 10 µM unless noted.

This is part of a sample that, as a whole, favours compounds with a hit. Of some 83,000 tested, about 20% had one in any assay.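 Method: cells in 96-well plates; compound added at one concentration; 48 h incubation; percent growth measured; values under 10 scored active.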 A number with no mark means an inactive call. Active and inactive are the calls of the source.

As for `COC(=O)C1=C(C(=O)OC)C23C=C(C)C1C2=C(C)C1(CC1)[C@@](C)(O)C3=O` (some centres undefined), the growth in the test with SR leukemia was 66.6%; in the test on RPMI-8226 leukemia, 92.3%; in the test with OVCAR-8 ovarian it was 12.7%; in the test with OVCAR-5 ovarian it was -3.58% (active); in the test on OVCAR-4 ovarian, 1.65% (active); in the test with SK-OV-3 ovarian it was -21.6% (active). In addition, the growth in the test with IGROV1 ovarian was 3.08% (active); with OVCAR-3 ovarian it was -2.36% (active); in the test with HS 578T breast, 23.2%; in the test on NCI/ADR-RES ovarian it was -3.49% (active); with T-47D breast, -3.03% (active); in the test with BT-549 breast, -35.7% (active). In addition, the growth was -18.2% (active) with MDA-MB-435 melanoma; 78.1% in the test on SW-620 colon; 11.3% with MCF7 breast; 5.3% (active) in the test on HCT-116 colon; -22.1% (active) in the test with HCC-2998 colon; 29.6% in the test on KM12 colon.
As to `COc1cnc2c(c1)C(=O)c1c-2n(CCCN2CCC(N)CC2)c(=O)c2cc([N+](=O)[O-])ccc12`, the growth is 2.78% (active) in the test on SR leukemia; 39.6% with RPMI-8226 leukemia; 42.4% in the test with OVCAR-8 ovarian; 119% in the test on OVCAR-5 ovarian; 60.4% with OVCAR-4 ovarian; 30.4% with SK-OV-3 ovarian. Besides, the growth with IGROV1 ovarian is 56%; in the test on OVCAR-3 ovarian it was 79.7%; in the test with HS 578T breast, 81.4%; with NCI/ADR-RES ovarian it was 76%; in the test with T-47D breast, 46.6%; in the test on BT-549 breast, 76.7%. Moreover, the growth was 85.9% in the test on MDA-MB-435 melanoma; 37.2% in the test on SW-620 colon; 25.3% in the test with MCF7 breast; 36.4% in the test with HCT-116 colon; 69.3% with HCC-2998 colon; 44.6% with KM12 colon.
`CC(CCCC(=O)O)c1ccoc1` (centres undefined): the growth with SR leukemia is 102%; in the test with RPMI-8226 leukemia it was 104%; in the test on OVCAR-8 ovarian, 109%; with OVCAR-5 ovarian, 105%; in the test on OVCAR-4 ovarian, 99.7%; with SK-OV-3 ovarian, 95.1%. Further, the growth in the test with IGROV1 ovarian was 102%; in the test with OVCAR-3 ovarian it was 105%; in the test with HS 578T breast, 112%; with NCI/ADR-RES ovarian, 104%; in the test with T-47D breast, 89.6%; in the test with BT-549 breast, 108%. Moreover, the growth is 107% in the test on MDA-MB-435 melanoma; 110% with SW-620 colon; 94.1% in the test on MCF7 breast; 101% in the test with HCT-116 colon; 96.7% with HCC-2998 colon; 98.7% with KM12 colon.
Turning to `CC(C)(C)c1ccc(Cn2cc(CSc3nc4ccccc4s3)nn2)cc1`, the growth in the test with SR leukemia was 98.7%; in the test on RPMI-8226 leukemia, 97.2%; in the test on OVCAR-8 ovarian it was 92%; with OVCAR-5 ovarian, 94.4%; with OVCAR-4 ovarian, 97.5%; with SK-OV-3 ovarian, 96.6%. Also, the growth in the test on IGROV1 ovarian is 90.7%; with OVCAR-3 ovarian it was 107%; in the test on HS 578T breast, 93.7%; with NCI/ADR-RES ovarian, 92.8%; with T-47D breast, 73.4%; in the test on BT-549 breast, 87.7%. Besides, the growth in the test with MDA-MB-435 melanoma was 106%; with SW-620 colon, 97.3%; in the test with MCF7 breast it was 91.4%; in the test on HCT-116 colon, 121%; with HCC-2998 colon, 104%; in the test with KM12 colon it was 101%.
Regarding `C=C1C[C@H](O)[C@H](Br)C(C)(C)[C@@]12CCC(C)=C(Cl)C2`, the growth is 5.02% (active) with SR leukemia; -18.2% (active) with RPMI-8226 leukemia; 29% with OVCAR-8 ovarian; 43.3% in the test on OVCAR-5 ovarian; 27.3% with OVCAR-4 ovarian; 12.1% with SK-OV-3 ovarian. The growth was 40.1% with IGROV1 ovarian; 35.2% in the test on OVCAR-3 ovarian; 22.3% with HS 578T breast; 22.1% with NCI/ADR-RES ovarian; 28.7% with T-47D breast; 26.4% in the test on BT-549 breast. The growth is 9.73% (active) in the test on MDA-MB-435 melanoma; 29.8% in the test on SW-620 colon; 16.3% in the test with MCF7 breast; 9.9% (active) in the test on HCT-116 colon; 42.3% with HCC-2998 colon; 13.7% with KM12 colon.
On to `CCc1nc2cc(/C=C/C(=O)NO)ccc2c(=O)n1CCc1ccc(F)cc1`, for which the growth in the test on SR leukemia was 10.7%; in the test on RPMI-8226 leukemia, 6.42% (active); with OVCAR-8 ovarian, 5.85% (active); with OVCAR-5 ovarian, 25.7%; with OVCAR-4 ovarian, 25.4%; in the test with SK-OV-3 ovarian it was -16.3% (active). Further, the growth with IGROV1 ovarian was 28%; with OVCAR-3 ovarian it was -13.5% (active); with HS 578T breast it was 52.6%; with NCI/ADR-RES ovarian it was 4.25% (active); in the test with T-47D breast, -0.122% (active); with BT-549 breast, 23.8%. Moreover, the growth was 17.3% in the test on MDA-MB-435 melanoma; 6.35% (active) with SW-620 colon; 10.2% in the test on MCF7 breast; 3.23% (active) in the test with HCT-116 colon; 32.4% in the test with HCC-2998 colon; 12% with KM12 colon.
As for `COc1ccc2c(c1OC)C(=O)O[C@@H]2[C@H]1c2c(c(C#CC#Cc3ccc(F)c(F)c3)c3c(c2OC)OCO3)CCN1C`, the growth in the test with SR leukemia was 60.2%; with RPMI-8226 leukemia it was 67.3%; with OVCAR-8 ovarian, 87.9%; with OVCAR-5 ovarian, 96.5%; with OVCAR-4 ovarian, 99.9%; in the test on SK-OV-3 ovarian, 76%. Moreover, the growth in the test on IGROV1 ovarian is 90.1%; in the test with OVCAR-3 ovarian, 104%; with HS 578T breast, 101%; in the test on NCI/ADR-RES ovarian it was 89.3%; in the test on T-47D breast, 69.6%; in the test with BT-549 breast, 78.2%. The growth was 89.7% with MDA-MB-435 melanoma; 104% in the test with SW-620 colon; 94% in the test on MCF7 breast; 59.8% in the test with HCT-116 colon; 88.5% with HCC-2998 colon; 83% in the test on KM12 colon.
As for `CCc1nc2ccc(Cc3ccc(C(=O)NO)cc3)cc2c(=O)n1CCc1ccccc1`, the growth is 2.05% (active) in the test with SR leukemia; 6.11% (active) in the test with RPMI-8226 leukemia; -31% (active) with OVCAR-8 ovarian; 1.71% (active) in the test with OVCAR-5 ovarian; -7.64% (active) in the test on OVCAR-4 ovarian; -26.9% (active) in the test on SK-OV-3 ovarian. Moreover, the growth is -56.7% (active) in the test on IGROV1 ovarian; -37.1% (active) in the test with OVCAR-3 ovarian; 14.9% with HS 578T breast; -17.3% (active) with NCI/ADR-RES ovarian; -7.19% (active) in the test with T-47D breast; -31.2% (active) with BT-549 breast. In addition, the growth in the test with MDA-MB-435 melanoma was -73.7% (active); in the test on SW-620 colon, -27.2% (active); in the test on MCF7 breast, 4.69% (active); with HCT-116 colon it was -55% (active); in the test on HCC-2998 colon, -74.8% (active); in the test on KM12 colon, -58.9% (active).

Values taken from PubChem BioAssay (NCI).
